Experimental data as given in PubChem BioAssay (NCATS).
“And” between values parts separate entries of the source, which are not always exact repeats. Equal entries are not always repeated. Inconclusive results are not listed. The source made the active and inactive calls. Unless noted, the call rests on the fitted dose curve.

Molecular target: Glucocorticoid receptor (Homo sapiens) (UniProt P04150)
Assay: qHTS assay for small molecule antagonists of glucocorticoid receptor signaling (AID 588533; active means well fitted inhibition curve with a large enough effect in the signal ratio, with a control signal flat, not every such curve was filed as active; the % refers to the signal ratio;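 further: cells stimulated with 2 nM dexamethasone as agonist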; further: potency means the concentration at half of the fitted maximal effect; on activity change, negative = inhibition: on the % scale 0 is the no-effect control and ±100 the full control effect)
Conditions: HeLa MMTV-bla, GRE beta-lactamase ratio, antagonist mode, 18 h; series mostly up to 76.8 µM; activity change, negative = inhibition: at the top concentration
Outline: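 Antagonist-mode qHTS: compound titrations added to GRE-bla HeLa cells, then dexamethasone 2 nM final; 18 h, 37 C. CCF4 FRET fluorescence normalized to dexamethasone and DMSO; IC50 from Hill fit.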

Chain of Glucocorticoid receptor (Homo sapiens) (P04150 whole entry, looked up): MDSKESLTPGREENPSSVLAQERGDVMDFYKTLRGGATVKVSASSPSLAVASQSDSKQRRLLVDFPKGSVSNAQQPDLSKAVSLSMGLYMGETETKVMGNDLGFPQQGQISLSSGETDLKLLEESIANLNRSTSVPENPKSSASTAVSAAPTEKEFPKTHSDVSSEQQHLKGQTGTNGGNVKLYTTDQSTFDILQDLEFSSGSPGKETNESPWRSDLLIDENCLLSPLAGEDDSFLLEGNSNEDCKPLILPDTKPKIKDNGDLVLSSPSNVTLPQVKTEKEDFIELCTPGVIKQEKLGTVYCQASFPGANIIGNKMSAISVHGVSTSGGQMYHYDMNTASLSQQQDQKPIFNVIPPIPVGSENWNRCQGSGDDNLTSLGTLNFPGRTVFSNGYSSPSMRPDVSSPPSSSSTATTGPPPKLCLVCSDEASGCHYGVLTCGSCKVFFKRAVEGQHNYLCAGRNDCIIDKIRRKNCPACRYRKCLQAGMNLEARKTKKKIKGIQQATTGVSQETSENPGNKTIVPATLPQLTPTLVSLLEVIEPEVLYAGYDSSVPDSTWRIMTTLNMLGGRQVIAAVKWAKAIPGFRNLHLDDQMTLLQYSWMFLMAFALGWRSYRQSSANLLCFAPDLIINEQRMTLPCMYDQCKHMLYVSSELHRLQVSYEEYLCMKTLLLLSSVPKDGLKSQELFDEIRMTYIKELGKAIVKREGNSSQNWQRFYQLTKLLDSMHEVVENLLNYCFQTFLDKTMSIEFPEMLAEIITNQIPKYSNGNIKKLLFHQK

Structure (SMILES) | activity change, negative = inhibition | Potency
CO[C@H]1/C=C/O[C@@]2(C)Oc3c(C)c(O)c4c(O)c(c5c(c4c3C2=O)NC2(CCN(CC(C)C)CC2)N=5)=NC(=O)/C(C)=C\C=C\[C@H](C)[C@H](O)[C@@H](C)[C@@H](O)[C@@H](C)[C@H](OC(C)=O)[C@@H]1C | -25.7% (inactive) | 
CC(=O)Nc1ccc(C(=O)CCl)cc1 |  | 39.8 µM (active)
O=C=Nc1ccc(Cc2ccc(N=C=O)cc2)cc1 | -5.62% (inactive) | 
CCC(C)Nc1ccc(NC(C)CC)cc1 (stereo not drawn) |  | 35.5 µM (active)
C=CC(=O)OCCOCCOC(=O)C=C |  | 44.7 µM (active)
Cc1ccc(S(=O)(=O)Oc2ccc(N=Nc3ccc(-c4ccc(N=Nc5c(O)ccc6cc(S(=O)(=O)O)cc(S(=O)(=O)O)c56)c(C)c4)cc3C)cc2)cc1 | 11.7% (inactive) | 

Molecular target: Peroxisome proliferator-activated receptor gamma (Homo sapiens) (UniProt P37231)
Sequence (P37231 whole entry, looked up): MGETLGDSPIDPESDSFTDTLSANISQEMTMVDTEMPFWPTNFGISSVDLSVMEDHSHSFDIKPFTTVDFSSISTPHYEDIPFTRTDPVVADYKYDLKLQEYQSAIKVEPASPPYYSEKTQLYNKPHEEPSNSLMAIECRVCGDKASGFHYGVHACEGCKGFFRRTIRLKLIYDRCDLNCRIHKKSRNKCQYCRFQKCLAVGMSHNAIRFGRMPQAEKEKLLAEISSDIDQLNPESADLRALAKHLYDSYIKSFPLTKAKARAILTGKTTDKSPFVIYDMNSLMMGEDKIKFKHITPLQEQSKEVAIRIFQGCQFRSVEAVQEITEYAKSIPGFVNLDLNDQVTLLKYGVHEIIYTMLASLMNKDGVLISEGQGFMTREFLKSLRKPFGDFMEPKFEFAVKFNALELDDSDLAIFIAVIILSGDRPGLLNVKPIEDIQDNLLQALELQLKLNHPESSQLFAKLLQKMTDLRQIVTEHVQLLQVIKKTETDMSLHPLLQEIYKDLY
Assay: qHTS assay for small molecule agonists of peroxisome proliferator-activated receptor gamma signaling (AID 588536; active means well fitted curve in the direction sought with a large enough effect in the signal ratio, with a control signal flat, not every such curve was filed as active; the % refers to the signal ratio;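 further: 0% = DMSO basal wells and 100% = rosiglitazone at 2 µM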)
Conditions: HEK293 PPARg-UAS-bla, beta-lactamase ratio, 16 h, percent of rosiglitazone response, DMSO as zero; series mostly up to 76.7 µM; activation: at the top concentration
Outline: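 Using GeneBLAzer HEK293 cells, response was quantified by CCF4 fluorescence and normalized between basal DMSO (0%) and rosiglitazone 2 uM (100%); curves yielded half-maximal stimulation concentration and efficacy.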

Structure (SMILES) | activation | outcome
CN(C)c1ccc(C2(c3ccc(N(C)C)cc3)OC(=O)c3cc(N(C)C)ccc32)cc1 | 4.5% (inactive) | 
ClC1=C(Cl)C(Cl)(Cl)C(Cl)=C1Cl |  | inactive
O=C1OC2(c3cc(Br)c(O)c(Br)c3Oc3c2cc(Br)c(O)c3Br)c2c(Cl)c(Cl)c(Cl)c(Cl)c21 | -11% (inactive) | 

Molecular target: Peroxisome proliferator-activated receptor gamma (Homo sapiens) (UniProt P37231)
Assay: qHTS assay for small molecule antagonists of peroxisome proliferator-activated receptor gamma signaling (AID 588537; active means well fitted inhibition curve with a large enough effect in the signal ratio, with a control signal flat, not every such curve was filed as active; the % refers to the signal ratio; further: potency means the concentration at half of the fitted maximal effect;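 on activity, negative = inhibition: reporter cells co-stimulated with 50 nM rosiglitazone agonist during compound treatment; % of control where 0% means no effect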)
Conditions: HEK293 PPARg-UAS-bla, beta-lactamase ratio, antagonist mode; series mostly up to 76.8 µM; activity, negative = inhibition: at the top concentration
Outline: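 Antagonist-mode β-lactamase reporter screen run as a titration series. HEK293 PPARγ-UAS-bla cells are stimulated with rosiglitazone (50 nM final) for 16 h, then CCF4 is read at 460/530 nm. Data are scaled between DMSO and rosiglitazone and fitted to the Hill equation.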

Structure (SMILES) | activity, negative = inhibition | Potency
CN(C)c1ccc(C2(c3ccc(N(C)C)cc3)OC(=O)c3cc(N(C)C)ccc32)cc1 | -5.26% (inactive) | 
ClC1=C(Cl)C(Cl)(Cl)C(Cl)=C1Cl | 4.18% (inactive) | 
Cc1cc(O)c(C(C)(C)C)cc1Sc1cc(C(C)(C)C)c(O)cc1C |  | 39.8 µM (active) and 25.1 µM (active)

Molecular target: Vitamin D3 receptor (Homo sapiens) (UniProt P11473)
Sequence (P11473 whole entry, looked up): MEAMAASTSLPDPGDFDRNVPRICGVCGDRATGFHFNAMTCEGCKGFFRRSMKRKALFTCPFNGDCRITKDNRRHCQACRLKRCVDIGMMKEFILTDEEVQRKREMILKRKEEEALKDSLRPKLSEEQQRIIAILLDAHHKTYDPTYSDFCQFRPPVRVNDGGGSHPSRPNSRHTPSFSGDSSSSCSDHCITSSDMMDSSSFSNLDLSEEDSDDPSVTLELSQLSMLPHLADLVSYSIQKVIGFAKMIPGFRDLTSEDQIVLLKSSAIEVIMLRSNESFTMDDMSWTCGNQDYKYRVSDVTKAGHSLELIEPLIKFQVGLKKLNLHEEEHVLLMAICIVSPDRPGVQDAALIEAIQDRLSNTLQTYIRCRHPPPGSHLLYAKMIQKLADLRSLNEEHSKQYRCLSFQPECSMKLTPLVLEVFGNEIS
Assay: qHTS assay for small molecule antagonists of vitamin D receptor signaling (AID 588541); further: potency means the concentration at half of the fitted maximal effect;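 on activity change, negative = inhibition: receptor activated by calcitriol during compound treatment; on the % scale 0 is the no-effect control and ±100 the full control effect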
Conditions: HEK293T VDR-UAS-bla, beta-lactamase ratio, antagonist mode; series mostly up to 76.7 µM; activity change, negative = inhibition: at the top concentration
Outline: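 Antagonist-mode beta-lactamase reporter assay: HEK293T VDR-UAS-bla cells were exposed to titrated compound alongside 1-alpha,25-dihydroxyvitamin D3 at 3 nM final for 16 h. Values were normalized to the 50 nM agonist control and DMSO basal, with IC50 and efficacy from Hill equation fits.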

Structure (SMILES) | activity change, negative = inhibition | Potency
Cc1cc(Nc2ccc(O)cc2)ccc1N | -31.2% (inactive) | 
CN(C)c1ccc(C2(c3ccc(N(C)C)cc3)OC(=O)c3cc(N(C)C)ccc32)cc1 | -7.02% (inactive) | 
CO[C@H]1/C=C/O[C@@]2(C)Oc3c(C)c(O)c4c(O)c(c5c(c4c3C2=O)NC2(CCN(CC(C)C)CC2)N=5)=NC(=O)/C(C)=C\C=C\[C@H](C)[C@H](O)[C@@H](C)[C@@H](O)[C@@H](C)[C@H](OC(C)=O)[C@@H]1C | 7.68% (inactive) | 
ClC1=C(Cl)C(Cl)(Cl)C(Cl)=C1Cl |  | inactive
CC(=O)Nc1ccc(C(=O)CCl)cc1 |  | 25.1 µM (active)
O=C=Nc1ccc(Cc2ccc(N=C=O)cc2)cc1 |  | inactive
CCC(C)Nc1ccc(NC(C)CC)cc1 (stereo not drawn) |  | 6.31 µM (active)
O=C1OC2(c3cc(Br)c(O)c(Br)c3Oc3c2cc(Br)c(O)c3Br)c2c(Cl)c(Cl)c(Cl)c(Cl)c21 | -3.81% (inactive) | 
C=C(C)c1ccccc1 | -4.56% (inactive) | 
O=C1OC(O)C(C(Cl)Cl)=C1Cl (stereo not drawn) |  | 44.7 µM (active)
Cc1ccc(S(=O)(=O)Oc2ccc(N=Nc3ccc(-c4ccc(N=Nc5c(O)ccc6cc(S(=O)(=O)O)cc(S(=O)(=O)O)c56)c(C)c4)cc3C)cc2)cc1 | 7.85% (inactive) | 

Molecular target: Vitamin D3 receptor (Homo sapiens) (UniProt P11473)
Assay: qHTS assay for small molecule agonists of vitamin D receptor signaling (AID 588543);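 further: 0% = DMSO basal and 100% = reference agonist control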
Conditions: HEK293T VDR-UAS-bla, beta-lactamase ratio, 16 h; series mostly up to 76.8 µM; activation: at the top concentration
Outline: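 Measured: β-lactamase reporter activity (CCF4, 405 nm excitation, 460/530 nm emission) in HEK293T VDR-UAS-bla cells after 16 h compound exposure at 37 °C. Normalization against 50 nM 1α,25-dihydroxyvitamin D3 and DMSO; Hill-fit EC50.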

Structure (SMILES) | outcome | activation
c1cc(OCC2CO2)cc(OCC2CO2)c1 (stereo not drawn) | inactive | 
Cc1cc(Nc2ccc(O)cc2)ccc1N |  | 2.47% (inactive)
CO[C@H]1/C=C/O[C@@]2(C)Oc3c(C)c(O)c4c(O)c(c5c(c4c3C2=O)NC2(CCN(CC(C)C)CC2)N=5)=NC(=O)/C(C)=C\C=C\[C@H](C)[C@H](O)[C@@H](C)[C@@H](O)[C@@H](C)[C@H](OC(C)=O)[C@@H]1C |  | -1.9% (inactive)
ClC1=C(Cl)C(Cl)(Cl)C(Cl)=C1Cl | inactive | 
CC/C(=C(\c1ccccc1)c1ccc(OCCN(C)C)cc1)c1ccc(O)cc1 |  | 2.12% (inactive)
O=C=Nc1ccc(Cc2ccc(N=C=O)cc2)cc1 |  | 3.08% (inactive)
Cc1cc(O)c(C(C)(C)C)cc1Sc1cc(C(C)(C)C)c(O)cc1C | inactive | 
CCC(C)Nc1ccc(NC(C)CC)cc1 (stereo not drawn) |  | -3.37% (inactive)
CNc1ccc(O)cc1 |  | 5.16% (inactive)
C=C(C)c1ccccc1 |  | 3.46% (inactive)
O=C1OC(O)C(C(Cl)Cl)=C1Cl (stereo not drawn) |  | 2.43% (inactive)
Cc1ccc(S(=O)(=O)Oc2ccc(N=Nc3ccc(-c4ccc(N=Nc5c(O)ccc6cc(S(=O)(=O)O)cc(S(=O)(=O)O)c56)c(C)c4)cc3C)cc2)cc1 |  | -1.22% (inactive)

Tested on: not listed separately
Assay: qHTS assay for small molecule agonists of retinoid X receptor alpha signaling (AID 588544);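 on activation: 0% = DMSO basal wells and 100% = reference agonist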
Conditions: HEK293T RXRa-UAS-bla, beta-lactamase reporter, 18 h; 530 nm emission

Structure (SMILES) | max response
Cc1cc(Nc2ccc(O)cc2)ccc1N | -10.3%
ClC1=C(Cl)C(Cl)(Cl)C(Cl)=C1Cl | -6.21% and -5.28%
O=C=Nc1ccc(Cc2ccc(N=C=O)cc2)cc1 | -1.3% and -4.07%
c1ccc2c(c1)ccc1cc3c(ccc4ccccc43)cc12 | -11.8%
C=C(C)c1ccccc1 | -11%
Cc1ccc(S(=O)(=O)Oc2ccc(N=Nc3ccc(-c4ccc(N=Nc5c(O)ccc6cc(S(=O)(=O)O)cc(S(=O)(=O)O)c56)c(C)c4)cc3C)cc2)cc1 | -16.1%

Molecular target: Retinoic acid receptor RXR-alpha (Homo sapiens) (UniProt P19793)
Sequence (P19793 whole entry, looked up): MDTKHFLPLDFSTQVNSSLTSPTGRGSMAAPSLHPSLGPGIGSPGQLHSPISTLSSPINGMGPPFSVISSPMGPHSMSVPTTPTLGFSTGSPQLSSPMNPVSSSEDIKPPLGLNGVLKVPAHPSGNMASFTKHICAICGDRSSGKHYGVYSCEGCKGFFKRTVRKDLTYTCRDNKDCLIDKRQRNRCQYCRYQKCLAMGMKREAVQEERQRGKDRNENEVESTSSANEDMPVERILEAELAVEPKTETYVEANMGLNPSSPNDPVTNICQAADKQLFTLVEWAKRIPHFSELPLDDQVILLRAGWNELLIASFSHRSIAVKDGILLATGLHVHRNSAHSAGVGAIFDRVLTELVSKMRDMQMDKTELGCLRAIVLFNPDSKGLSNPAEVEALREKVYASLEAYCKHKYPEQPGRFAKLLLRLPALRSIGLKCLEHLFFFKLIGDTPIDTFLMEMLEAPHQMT
Assay: as above
Conditions: HEK293T RXRa-UAS-bla, beta-lactamase reporter, 18 h; series mostly up to 76.7 µM; activation: at the top concentration

Structure (SMILES) | activation | outcome
Cc1cc(Nc2ccc(O)cc2)ccc1N | 2.7% (inactive) | 
ClC1=C(Cl)C(Cl)(Cl)C(Cl)=C1Cl |  | inactive
O=C=Nc1ccc(Cc2ccc(N=C=O)cc2)cc1 |  | inactive
c1ccc2c(c1)ccc1cc3c(ccc4ccccc43)cc12 | 4.06% (inactive) | 
C=C(C)c1ccccc1 | 6.8% (inactive) | 
Cc1ccc(S(=O)(=O)Oc2ccc(N=Nc3ccc(-c4ccc(N=Nc5c(O)ccc6cc(S(=O)(=O)O)cc(S(=O)(=O)O)c56)c(C)c4)cc3C)cc2)cc1 | 6.7% (inactive) | 

Molecular target: Thyroid hormone receptor beta (Homo sapiens) (UniProt P10828)
Sequence (P10828 whole entry, looked up): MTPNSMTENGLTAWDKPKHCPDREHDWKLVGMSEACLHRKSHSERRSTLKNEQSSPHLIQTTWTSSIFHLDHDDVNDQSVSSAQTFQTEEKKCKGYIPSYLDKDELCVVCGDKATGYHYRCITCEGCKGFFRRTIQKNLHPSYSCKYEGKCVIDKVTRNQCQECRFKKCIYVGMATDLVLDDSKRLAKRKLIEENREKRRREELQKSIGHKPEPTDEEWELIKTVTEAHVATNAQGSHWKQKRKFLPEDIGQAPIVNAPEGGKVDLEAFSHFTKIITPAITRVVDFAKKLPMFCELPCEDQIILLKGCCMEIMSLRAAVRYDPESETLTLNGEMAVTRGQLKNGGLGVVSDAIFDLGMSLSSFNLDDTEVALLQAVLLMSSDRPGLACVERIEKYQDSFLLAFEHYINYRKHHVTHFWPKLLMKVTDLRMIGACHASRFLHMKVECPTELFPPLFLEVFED
Assay: qHTS assay for small molecule agonists of thyroid hormone receptor beta signaling (AID 588545)
Conditions: TR-UAS-bla GripTite HEK 293, beta-lactamase ratio, agonist mode, 18 h, percent of T3 response, DMSO as zero; series mostly up to 76.7 µM; activation: at the top concentration
Outline: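 In this cell-based screen, titrated compounds act on HEK 293 cells held in medium with 2% charcoal/dextran FBS, NEAA and pyruvate for 18 hrs at 37 C. Responses are expressed relative to T3 (10 nM) as 100% and basal DMSO as 0%.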

Structure (SMILES) | activation | outcome
c1cc(OCC2CO2)cc(OCC2CO2)c1 (stereo not drawn) | -9.97% (inactive) | 
Cc1cc(Nc2ccc(O)cc2)ccc1N | -23% (inactive) | 
CO[C@H]1/C=C/O[C@@]2(C)Oc3c(C)c(O)c4c(O)c(c5c(c4c3C2=O)NC2(CCN(CC(C)C)CC2)N=5)=NC(=O)/C(C)=C\C=C\[C@H](C)[C@H](O)[C@@H](C)[C@@H](O)[C@@H](C)[C@H](OC(C)=O)[C@@H]1C | -23.3% (inactive) | 
ClC1=C(Cl)C(Cl)(Cl)C(Cl)=C1Cl |  | inactive
O=C=Nc1ccc(Cc2ccc(N=C=O)cc2)cc1 |  | inactive
CCC(C)Nc1ccc(NC(C)CC)cc1 (stereo not drawn) |  | inactive
CNc1ccc(O)cc1 | 3.56% (inactive) | 
C=CC(=O)OCCOCCOC(=O)C=C | -12.1% (inactive) | 
Oc1ccc2cc(SSc3ccc4cc(O)ccc4c3)ccc2c1 | 9.52% (inactive) | 
C/C=C1\C(=O)C[C@H]2[C@@H]3CCC4=CC(=O)CC[C@]4(C)[C@H]3CC[C@]12C | -0.665% (inactive) | 
Cc1ccc(S(=O)(=O)Oc2ccc(N=Nc3ccc(-c4ccc(N=Nc5c(O)ccc6cc(S(=O)(=O)O)cc(S(=O)(=O)O)c56)c(C)c4)cc3C)cc2)cc1 | 1% (inactive) | 
